Inconclusive results are not listed. Activity calls are given as the source filed them. The call rests on the fitted dose curve; in most records, active means well fitted curve in the direction sought with a large enough effect; inconclusive means small, poorly fitted or top-dose-only effect, or another doubt; inactive means no such curve, though single readings can be large; an effect the other way counts as inactive or inconclusive.
Experiments:
[1] = qHTS to identify inhibitors of the type 1 interferon - major histocompatibility complex class I in skeletal muscle: primary screen against the NCATS Pharmaceutical Collection (AID 1347407);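 further: luminescence of HiBiT knocked into endogenous HLA-B as interferon-induced MHC class I level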
In short: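 Immortalized human myoblasts (C25cl48) with HiBiT knocked into endogenous HLA-B*08:01 were stimulated with 4 ng/ml IFN-beta and treated with compounds (8-point, 1:5, top 46 uM final) for 24 h at 37 C; HiBiT lytic luminescence read.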

[2] = molecular target: Protein phosphatase 1D (Homo sapiens) (UniProt O15297); experiment: RapidFire Mass Spectrometry qHTS Assay for Modulators of WT P53-Induced Phosphatase 1 (WIP1) (AID 1347424);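 further: amount of dephosphorylated VEPPL-S-QETFS peptide product formed by WIP1; series mostly up to about 63 µM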
In short: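 WIP1 (10 nM final) was preincubated 1 h at room temperature with compounds in Tris-HCl pH 7.5, 30 mM MgCl2, TCEP, EGTA, BSA; 2 uM VEPPL-pS-QETFS phosphopeptide was added for 5 min, quenched with formic acid, and dephosphorylated product quantified by RapidFire MS.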

[3] = molecular target: Protein phosphatase 1D (Homo sapiens) (UniProt O15297); experiment: Rhodamine-PBP qHTS Assay for Modulators of WT P53-Induced Phosphatase 1 (WIP1) (AID 1347425)
In short: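 Steps: enzyme with Rh-PBP sensor and compounds, room-temperature incubation of 1 hr, baseline read, addition of VEPPL-pS-QETFS (10 uM final), kinetic fluorescence reads at 525/598 nm. Activity equals final minus baseline signal.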

[4] = Primary qHTS for inhibitors of La Crosse Virus (LACV) - induced cell death in SH-SY5Y cells (AID 1508616);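 further: top concentration of the series differs between compounds; higher means more rescue of cells from virus-induced death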
In short: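 Protection against LACV-induced cell death is scored in SH-SY5Y cells exposed to compounds and virus (0.01 MOI) for 6 days. Data normalized to virus-infected DMSO wells and virus-free DMSO wells.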

[5] = molecular target: Calcium and integrin-binding protein 1 (Homo sapiens) (UniProt Q99828); experiment: Primary qHTS for Identification of Calcium Integrin Binding Protein 1 (CIB1) Competitor (AID 1508620);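 further: GST tagged CIB1 binding a fluorescein labelled alphaIIb integrin peptide tracer; top concentration of the series differs between compounds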
In short: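 Fluorescence polarization competition: CIB1-GST (1 uM final) preincubated with compound 15 min at room temperature, then FITC-labeled alphaIIb peptide (100 nM final) added for another 15 min. Polarization read at Ex 480/Em 540.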

Measured: Potency

Sequence of Protein phosphatase 1D (Homo sapiens) (O15297 whole entry, looked up): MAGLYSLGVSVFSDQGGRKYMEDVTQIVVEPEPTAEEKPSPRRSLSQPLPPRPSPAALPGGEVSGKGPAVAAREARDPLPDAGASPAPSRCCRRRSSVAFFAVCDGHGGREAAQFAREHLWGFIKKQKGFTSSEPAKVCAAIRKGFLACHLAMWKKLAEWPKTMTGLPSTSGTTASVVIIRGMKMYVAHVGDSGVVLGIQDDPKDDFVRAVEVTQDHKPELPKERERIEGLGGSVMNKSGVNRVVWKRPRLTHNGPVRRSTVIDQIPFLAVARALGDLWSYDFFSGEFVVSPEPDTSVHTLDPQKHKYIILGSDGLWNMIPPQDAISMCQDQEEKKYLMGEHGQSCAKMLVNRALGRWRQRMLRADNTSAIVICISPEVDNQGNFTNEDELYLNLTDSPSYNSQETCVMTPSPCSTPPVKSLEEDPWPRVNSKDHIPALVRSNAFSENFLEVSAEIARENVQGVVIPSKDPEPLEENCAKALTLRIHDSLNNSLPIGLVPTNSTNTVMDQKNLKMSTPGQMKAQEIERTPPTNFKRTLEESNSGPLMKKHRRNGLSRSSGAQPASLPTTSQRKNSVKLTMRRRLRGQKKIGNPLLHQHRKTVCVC
Sequence of Calcium and integrin-binding protein 1 (Homo sapiens) (Q99828 whole entry, looked up): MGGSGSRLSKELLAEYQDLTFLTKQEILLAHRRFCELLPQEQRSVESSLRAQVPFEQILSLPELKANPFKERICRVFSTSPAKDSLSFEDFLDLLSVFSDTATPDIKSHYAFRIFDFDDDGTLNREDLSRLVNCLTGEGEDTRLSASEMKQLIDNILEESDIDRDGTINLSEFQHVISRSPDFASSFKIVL

Cc1c(F)cc2c(=O)c(C(=O)O)cn3c2c1CCC3C (stereo not given)
inactive: [1] | [2] | [3] | [4] | [5]

O=C(CCOCCOCCOCCOCCC(=O)Nc1c(I)cc(I)c(C(=O)O)c1I)Nc1c(I)cc(I)c(C(=O)O)c1I
inactive: [1] | [2] | [3] | [4] | [5]

CC(COc1ccccc1)NN (stereo not given)
inactive: [1] | [2] | [3] | [4] | [5]

CC(C)(C)c1ccc(C(=O)CCCCl)cc1
inactive: [1] | [2] | [3] | [4] | [5]

CC1(C)O[C@@H]2C[C@H]3[C@@H]4CCC5=CC(=O)C=C[C@]5(C)[C@@]4(F)[C@@H](O)C[C@]3(C)[C@]2(C(=O)CO)O1
inactive: [1] | [2] | [3] | [4] | [5]

O=S(=O)(O)c1ccc2nc(-c3ccccc3)[nH]c2c1
inactive: [1] | [2] | [3] | [4] | [5]

C[C@@H](C1=C(CCN(C)C)Cc2ccccc21)c1ccccn1
inactive: [1] | [2] | [3] | [4] | [5]

CCOc1ccc(NS(=O)(=O)c2ccc(N)cc2)nn1
inactive: [1] | [2] | [3] | [4] | [5]

COc1ccc2c(c1)c(CC(=O)OC/C=C(\C)CC/C=C(\C)CCC=C(C)C)c(C)n2C(=O)c1ccc(Cl)cc1
inactive: [1] | [2] | [3] | [4] | [5]

CC(=O)Nc1c(I)c(NC(C)=O)c(I)c(C(=O)O)c1I
inactive: [1] | [2] | [3] | [4] | [5]

C/C=C(/C(=C/C)c1ccc(OC(C)=O)cc1)c1ccc(OC(C)=O)cc1
inactive: [1] | [2] | [3] | [4] | [5]

Source: PubChem BioAssay (NCATS)
